# Measurements from PubChem BioAssay (NCATS).
# Results filed as inconclusive are left out. A call without a number means that no potency is given here. The source made the active and inactive calls. The call rests on the fitted dose curve; in most records, active means well fitted curve in the direction sought with a large enough effect; inconclusive means small, poorly fitted or top-dose-only effect, or another doubt; inactive means no such curve, though single readings can be large; an effect the other way counts as inactive or inconclusive.
# Legend:
# [1] = target: Aldehyde dehydrogenase, mitochondrial (Homo sapiens) (UniProt P05091); assay: qHTS for Inhibitors of the Aldehyde Dehydrogenase Family (ALDH2) Primary screen (AID 2061308); further: nearly all actives have a fitted effect of over 55% in size
# [2] = target: Retinaldehyde dehydrogenase 3 (Homo sapiens) (UniProt P47895); assay: qHTS for Inhibitors of the Aldehyde Dehydrogenase Family (ALDH1A3) Primary screen (AID 2061315)
SMILES,Potency [1],Potency [2]
COc1ccc(CNc2nc(-c3ccccc3C(F)(F)F)nc3ccccc23)cc1,inactive,inactive
COC(=O)c1ccc(N2CCN(S(=O)(=O)c3ccc4c(c3)CC(=O)N4)CC2)cc1,inactive,inactive
NC(=O)C1CCN(c2nccc(-c3ccc(Br)cc3)n2)CC1,inactive,inactive
COc1ccc2c(c1)Oc1nc(-c3ccc(C)s3)nc(SCC(=O)Nc3cccc(C(=O)O)c3)c1C2,inactive,inactive
CCOc1ccc(CCNC(=O)c2ccc3[nH]ccc3c2)cc1OCC,inactive,inactive
CC(C)(C)OC(=O)Cc1nnc(-c2nc3ccccc3[nH]2)s1,inactive,inactive
N#Cc1nc(Nc2cc(Cl)cc(Cl)c2)nc(NC2CCCC2)n1,inactive,inactive
COc1cccc(S(=O)(=O)N2CCN(S(=O)(=O)c3ccc4c(c3)OCCO4)CC2)c1,inactive,inactive
O=C(Nc1nc(-c2ccccc2)cs1)c1ccncc1NS(=O)(=O)c1cccc(Cl)c1,inactive,inactive
C#CCCC(=O)Nc1sc2c(c1-c1nc3ccccc3s1)CCN(C(C)C)C2,inactive,inactive
CC(=O)Nc1sc2c(c1-c1ncco1)CCNC2,inactive,inactive
COc1ccc(-c2nc3ccccc3s2)cc1OC,inactive,inactive
COc1cc(F)c(S(=O)(=O)N2CCCN(S(=O)(=O)c3cccc(NC(C)=O)c3)CC2)c(F)c1,inactive,inactive
Fc1ccc(-c2ccc(Nc3nc(-c4ccncc4)nc4ccccc34)cc2F)c(F)c1,inactive,inactive
O=C(O)c1ccc(CSc2nnc(-c3ccc([S+](=O)([O-])N4CCCC4)cc3)n2-c2ccccc2)cc1,inactive,inactive
COC1CC(O[C@H]2CC[C@]3(C)C4CC[C@@]5(C)C(=O)[C@]4(CC[C@@H]3C2)CC[C@@H]5C2=CC(=O)OC2)OC(C)C1OC1OC(COC2OC(CO)C(O)C(O)C2O)C(O)C(O)C1O (stereo partly drawn),inactive,inactive
Cc1cncc(NC(=S)N2CCN(c3cccc(C(F)(F)F)c3)CC2)c1,inactive,inactive

SMILES,Potency [1],Potency [2]
O=C(Nc1ccc(Cl)c(Cl)c1)N1CCN(c2ccncc2)CC1,inactive,inactive
O=S(=O)(Nc1nc(-c2ccccc2C(F)(F)F)nc2ccccc12)c1ccc(-c2ccnc(C(F)(F)F)c2)cc1,inactive,inactive
O=[S+]([O-])(c1ccc(-c2ccccc2)cc1)N1CCN([S+](=O)([O-])c2ccc3c(c2)OCCO3)CC1,inactive,inactive
CNc1oc(-c2cccc3c2OC(F)(F)O3)nc1C#N,inactive,inactive
O=C(Nc1ccc(-c2ccccc2)cc1)[C@H](Cc1ccc(O[S+](=O)([O-])c2cccc3cnccc23)cc1)N[S+](=O)([O-])c1cccc2cnccc12,inactive,inactive
O=S(=O)(Nc1nccs1)c1ccc(NCc2cc(F)ccc2O)cc1,inactive,inactive
O=C1CCc2cc(S(=O)(=O)Nc3ccncc3)ccc2N1,inactive,inactive
O=C(Cc1nnc(CNC(=O)c2ccccc2)o1)Nc1cc(C(F)(F)F)ccc1Cl,inactive,inactive
COc1cc(O)c(C(CC(=O)N2CCCC(COc3ccc(F)cc3)C2)c2ccc3c(c2)OCO3)c(OC)c1 (stereo not drawn),inactive,inactive
NC(=O)c1c(NC(=O)C2CCCO2)sc2c1CCCC2 (stereo not drawn),inactive,inactive
O=C(OCC#CCSc1nnc(-c2ccc3ccccc3c2)o1)c1cccc(F)c1,inactive,inactive
Nc1ccc(S(=O)(=O)N2CCN(S(=O)(=O)c3ccc4c(c3)OCCO4)CC2)cc1,inactive,inactive
COc1ccc(-c2nnc(NC(=O)Nc3ccc4ccccc4c3)s2)cc1OC,inactive,inactive
COc1cccc(C2=Nn3c(nnc3-c3cc(OC)cc(OC)c3)SC2)c1,inactive,inactive
Cc1ccc(OCCn2c(CCNC(=O)Cc3cc(F)ccc3F)nc3ccccc32)cc1,inactive,inactive
Cc1ccc(OCCn2c(CCNC(=O)C3CCN(C(=O)OC(C)(C)C)CC3)nc3ccccc32)cc1,inactive,inactive
COc1cccc(Cn2ncc3c4sc(Br)cc4n(C)c3c2=O)c1,inactive,inactive
